# Earlier results in PubChem BioAssay AID977611.
# Counter-ions that a name gives are not always drawn. Out of some 3,900 compounds screened, about 3,900 (100%) were called active. No cut-off is given here; in the data, nearly all actives have Kd up to about 4200 µM. So high a share suggests a set chosen from earlier hits. This is one part of the list. Bridge positions count the residues as written; N and C are the ends. Where a SMILES comes first, the peptide text is derived from it. Non-standard residues stand in square brackets, D forms with d. Square brackets hold non-standard residues; d marks the D form. Residues, ends and D or L forms follow the SMILES beside them. Peptide text beside a SMILES is read from it. [ ]: non-standard residue; d: D form. * marks the point of attachment. Orn(CH(NH2)2) = NC(N)NCCC[C@H](N)C(=O)O; Cha = N[C@@H](CC1CCCCC1)C(=O)O; Tfa = O=C(C(F)(F)F)*
# Experiment: PubChem AID 977611
# Details: PDB protein-ligand complexes, literature Kd
compound,measurement,setting,value
CCCCC/C=C\C/C=C\CCCCCCCCCC(=O)N[C@@H](CO[C@H]1O[C@H](CO)[C@H](O)[C@H](O)[C@H]1O)[C@H](O)[C@H](O)CCCCCCCCCCCCCC,Kd,"protein: L363, PDB entry 3ubx",0.0252 µM (active)
CCCCCC[C@@H](O)[C@H](CCCCCC)C(=O)O,Kd,"protein: Peptidoglycan recognition protein 1, PDB entry 3t2v",0.103 µM (active)
CC(C)C[C@H](NC(=O)[C@@H](N)CCCCN)C(=O)N[C@@H](Cc1ccc(O)cc1)C(=O)N[C@@H](CC1CCCCC1)C(=O)N[C@@H](CC(C)C)C(=O)N1CCC[C@H]1C(=O)N[C@@H](CCCNC(N)N)C(=O)N1CCC[C@H]1C(=O)N[C@H](C=O)[C@@H](C)O (H-KLY[Cha]LP[Orn(CH(NH2)2)]PT-aldehyde),Kd,"protein: E. coli Chaperone protein dnaK, PDB entry 3dpo",0.0055 µM (active)
CC(C)C[C@H](N)C(=O)N[C@@H](Cc1ccc(O)cc1)C(=O)N[C@@H](CC1CCCCC1)C(=O)N[C@@H](CC1CCCCC1)C(=O)N1CCC[C@H]1C(=O)N[C@@H](CCCNC(N)N)C(=O)N1CCC[C@H]1C(=O)N[C@H](C(N)=O)[C@@H](C)O (H-LY[Cha][Cha]P[Orn(CH(NH2)2)]PT-NH2),Kd,"protein: Chaperone protein DnaK, PDB entry 4hy9",0.08 µM (active)
CC[C@H](C)[C@H](NC(=O)[C@H](CC1CCCCC1)NC(=O)[C@H](Cc1ccc(O)cc1)NC(=O)[C@@H](N)CC(C)C)C(=O)N1CCC[C@H]1C(=O)N[C@@H](CCCNC(N)N)C(=O)N1CCC[C@H]1C(N)=O (H-LY[Cha]IP[Orn(CH(NH2)2)]P-NH2),Kd,"protein: Chaperone protein DnaK, PDB entry 4hyb",0.35 µM (active)
NC1NC(=O)c2c([nH]c(=S)n2CCO)N1 (centres undefined),Kd,"protein: 7,8-DIHYDRO-6-HYDROXYMETHYLPTERIN-PYROPHOSPHOKINASE, PDB entry 4ad6",16.7 µM (active)
H-VNPTGCARSEPKMS-OH,Kd,"protein: WD repeat-containing protein 5, WDR5, PDB entry 4ery",0.054 µM (active)
H-INPTGCARSEPKI-OH,Kd,"protein: WD repeat-containing protein 5, WDR5, PDB entry 4erq",0.075 µM (active)
H-KEKSD-OH,Kd,"protein: Coatomer subunit beta', PDB entry 4j77",3.4 µM (active)
C[C@H](NC(=O)[C@H](CC(=O)O)NC(=O)[C@H](CCCCN)NC(=O)[C@H](CO)NC(=O)[C@H](C)NC(=O)[C@@H](N)CO)C(=O)O (H-SASKDA-OH),Kd,"protein: Histone-lysine N-methyltransferase SETD7 (Y335F mutant), PDB entry 4j7i",8.8 µM (active)
NC(N)=N/C=C/C[C@H](N[C@H](CCC(=O)O)C(=O)O)C(=O)O,Kd,"protein: Nopaline-binding periplasmic protein NocT WT, PDB entry 4pox",3.7 µM (active)
CC(C)(C)c1cccc(C2C=CC=NC2=O)c1 (centres undefined),Kd,"protein: RNA-directed RNA polymerase, PDB entry 4ih7",5.8 µM (active)
NC1NC(=O)c2[nH]cc(CN3C[C@H](CO)[C@@H](O)C3)c2N1 (some centres undefined),Kd,"protein: Purine nucleoside phosphorylase (W16Y, W94Y, W178Y, H257W mutation), PDB entry 4ear",0.000151 µM (active)
CC1(C)CNC(=[N+]2CCN(c3ncnc4sc(CC(F)(F)F)cc34)CC2)S1,Kd,"protein: Menin (A541T mutation), PDB entry 4gq4",0.022 µM (active)
CC(C)[C@H](NC(=O)[C@H](CO[P+](O)(O)O)NC(=O)[C@H](CCCCN)NC(=O)[C@H](CCCNC(N)N)NC(=O)[C@H](CCCNC(N)N)NC(=O)[C@@H](N)CCCCN)C(=O)O,Kd,"protein: 14-3-3 protein sigma, PDB entry 4fr3",0.07 µM (active)
CC(C)[C@H](NC(=O)[C@H](CO[P+](O)(O)O)NC(=O)[C@H](CCCCN)NC(=O)[C@H](CCCNC(N)N)NC(=O)[C@H](CCCNC(N)N)NC(=O)[C@H](C)N)C(=O)O,Kd,"protein: 14-3-3 protein sigma, PDB entry 3ux0",0.55 µM (active)
C[C@H](NC(=O)[C@H](CCCCN)NC(=O)[C@H](CC(=O)O)NC(=O)[C@@H](N)CCCCN)C(=O)N[C@@H](CCCCN)C(=O)N[C@@H](CO[P+](O)(O)O)C(=O)N[C@@H](CS)C(=O)O,Kd,"protein: 14-3-3 PROTEIN ZETA/DELTA, PDB entry 4bg6",0.069 µM (active)
NC(=NCC[C@H](N)C(=O)O)NO,Kd,"protein: Arginase, PDB entry 4q3u",0.36 µM (active)
CC[C@H](C)[C@H](NC(=O)[C@H](CC(N)=O)NC(=O)[C@@H](N)Cc1ccccc1)C(=O)N[C@H](C(=O)NCC(=O)N[C@H](C(=O)N[C@H](C(=O)N[C@@H](Cc1ccc(O)cc1)C(=O)N1CCC[C@H]1C(=O)O)[C@@H](C)O)[C@@H](C)O)C(C)C (H-FNIVGTTYP-OH),Kd,"protein: Gephyrin GephE, PDB entry 4tk2",190 µM (active)
CC[C@H](C)[C@H](NC(=O)[C@@H](NC(=O)[C@@H](NC(=O)[C@H](CCCCN)NC(=O)[C@H](CC(=O)O)NC(=O)[C@@H](N)C(C)C)C(C)C)C(C)C)C(=O)N[C@@H](CC(N)=O)C(=O)N1CCC[C@H]1C(=O)N[C@@H](Cc1ccc(O)cc1)C(=O)N[C@@H](Cc1ccccc1)C(=O)NCC(=O)O (H-VDKVVINPYFG-OH),Kd,"protein: Malcavernin CCM2 PTB domain, PDB entry 4wj7",13 µM (active)
CC[C@H](C)[C@H](NC(=O)[C@@H](NC(=O)[C@H](Cc1ccc(O)cc1)NC(=O)[C@H](C)N)[C@@H](C)O)C(=O)N[C@@H](CS)C(=O)N[C@@H](C)C(=O)NCC(=O)N[C@H](C(=O)N[C@@H](CCC(N)=O)C(=O)N[C@H](C(=O)N[C@@H](CC(=O)O)C(=O)N1CCC[C@H]1C(=O)O)[C@@H](C)O)[C@@H](C)O (H-AYTICAGTQTDP-OH),Kd,"protein: Dynein light chain 1, cytoplasmic LC8, PDB entry 4qh7",1.14 µM (active)
H-FNIVGTTYPC-OH,Kd,"protein: Gephyrin GephE, PDB entry 4u90",0.288 µM (active)
CC[C@H](C)[C@H](NC(=O)[C@H](CC(N)=O)NC(=O)[C@@H](N)Cc1ccccc1)C(=O)N[C@H](C(=O)NCC(=O)N[C@H](C(=O)N[C@H](C(=O)N[C@@H](Cc1ccc(O)cc1)C(=O)N1CCC[C@H]1C(=O)N[C@H](C(=O)N[C@@H](CC(N)=O)C(=O)O)[C@@H](C)CC)[C@@H](C)O)[C@@H](C)O)C(C)C (H-FNIVGTTYPIN-OH),Kd,"protein: Gephyrin GephE, PDB entry 4tk1",190 µM (active)
CC[C@H](C)[C@H](NC(=O)[C@H](CO)NC(=O)[C@@H](N)Cc1ccccc1)C(=O)N[C@H](C(=O)NCC(=O)N[C@H](C(=O)N[C@@H](CC(C)C)C(=O)N[C@@H](Cc1ccc(O)cc1)C(=O)N1CCC[C@H]1C(=O)O)[C@@H](C)O)C(C)C (H-FSIVGTLYP-OH),Kd,"protein: Gephyrin GephE, PDB entry 4tk3",8 µM (active)
same,Kd,"protein: Gephyrin GephE, PDB entry 4tk4",8 µM (active)
NC(N)=NCCC[C@@H](C(=O)O)N1[C@@H](C(=O)O)CC[C@@H]1O,Kd,"protein: Nopaline-binding periplasmic protein NocT-M117N, PDB entry 4pp0",39.9 µM (active)
NC(N)=NCCC[C@@H](C(=O)O)N1[C@H](O)CC[C@@H]1C(=O)O,Kd,"protein: Nopaline-binding periplasmic protein NocT WT, PDB entry 4pow",0.5 µM (active)
C[N+](C)(C)CCO[P+](O)(O)O,Kd,"protein: Ficolin-2, PDB entry 4nyt",4100 µM (active)
CC(O)C1C(=O)[C@H]2[C@@H]3c4c[nH]c5cccc(c45)C[C@@H]3C(C)(C)N2C1=O (some centres undefined),Kd,"protein: Sarcoplasmic/endoplasmic reticulum calcium ATPase 1, PDB entry 2EAS",0.007 µM (active)
CC(=O)N[C@H]1[C@H](O[C@H]2[C@H](O)[C@@H](O)CN[C@@H]2CO)O[C@H](CO)[C@@H](O[C@@H]2O[C@H](CO)[C@@H](O[C@@H]3O[C@H](CO)[C@@H](O)[C@H](O)[C@H]3NC(C)=O)[C@H](O)[C@H]2NC(C)=O)[C@@H]1O,Kd,"protein: Lysozyme C, PDB entry 4hp0",0.76 µM (active)
CC(=O)N[C@H]1[C@H](O[C@H]2[C@H](O)[C@@H](O)CN[C@@H]2CO)O[C@H](CO)[C@@H](O[C@@H]2O[C@H](CO)[C@@H](O)[C@H](O)[C@H]2NC(C)=O)[C@@H]1O,Kd,"protein: Lysozyme C, PDB entry 4hpi",14.2 µM (active)
OC[C@H]1O[C@@H](O)[C@H](O)[C@@H](O)[C@@H]1S[C@@H]1O[C@@H](CO[P+](O)(O)O)[C@@H](O)[C@H](O)[C@H]1O,Kd,"protein: 6-phospho-beta-glucosidase, PDB entry 4ipn",409 µM (active)
CO[C@H]1O[C@H](CO)[C@@H](O)[C@H](O)[C@@H]1S[C@H]1O[C@H](CO)[C@@H](O)[C@H](O)[C@@H]1O,Kd,"protein: MANNOSYL-OLIGOSACCHARIDE 1,2-ALPHA-MANNOSIDASE, PDB entry 4ayp",0.755 µM (active)
O[C@@H]1[C@H](O)[C@@H](CO[P+](O)(O)O)O[C@@H]1O,Kd,"protein: Transcriptional regulator LsrR, PDB entry 4l5j",1000 µM (active)
same,Kd,"protein: Transcriptional regulator LsrR, PDB entry 4l51",995 µM (active)
O=C1OC[C@@H](O[C@@H]2OC[C@@H](O[C@@H]3OC[C@@H](O)[C@H](O)[C@H]3O)[C@H](O)[C@H]2O)[C@H](O)[C@H]1O,Kd,"protein: Selenomethionine XBP1, PDB entry 4g68",0.012 µM (active)
CC(C)[C@@H]1NC(=O)[C@H](Cc2c[nH]cn2)NC(=O)[C@H](Cc2ccc(O)cc2)NC(=O)[C@H]([C@@H](C)O)NC(=O)[C@H](Cc2c[nH]cn2)NC(=O)[C@H](Cc2ccc(O)cc2)NC(=O)CSC[C@@H](C(N)=O)NC(=O)[C@H](Cc2ccc(O)cc2)NC(=O)[C@H](Cc2ccc(O)cc2)NC(=O)[C@H](CC(N)=O)NC(=O)[C@H]([C@@H](C)O)NC(=O)[C@H](CCCN=C(N)N)NC(=O)[C@H](CCCN=C(N)N)NC(=O)[C@H](CCCCNC(=O)C(F)(F)F)NC1=O ({CH2CO}-YHTYHVK(Tfa)RRTNYYC-NH2; thioether N-14),Kd,"protein: NAD-dependent protein deacetylase sirtuin-2, SIRT2, PDB entry 4l3o",1 µM (active)
Cc1noc(C)c1-c1ccc(-c2[nH]c3cncc[n+]3c2NC(C)(C)C)cc1,Kd,"protein: Bromodomain-containing protein 4 BRD4, PDB entry 4wiv",0.55 µM (active)
CC(=O)N[C@@H](CO)C(=O)N[C@@H](Cc1cnc[nH]1)C(=O)N[C@H](C(=O)N[C@@H](C)C(=O)N[C@H](C(=O)N[C@@H](CCC(=O)O)C(=O)N[C@@H](CC(N)=O)C(=O)N[C@@H](C)C(=O)N[C@@H](CC(C)C)C(=O)O)C(C)C)C(C)C,Kd,"protein: HLA class I histocompatibility antigen, B-39 alpha chain, PDB entry 4o2c",0.01 µM (active)
CC(C)[C@H](N)C(=O)N[C@@H](CCC(=O)O)C(=O)N[C@@H](CCC(N)=O)C(=O)N[C@@H](Cc1cnc[nH]1)C(=O)N[C@@H](Cc1cnc[nH]1)C(=O)N[C@@H](CCCNC(N)N)C(=O)N[C@@H](CCCNC(N)N)C(=O)N[C@H](C(=O)N[C@@H](CC(=O)O)C(=O)N[C@@H](CC(N)=O)C(=O)N[C@@H](CC(=O)O)C(=O)O)[C@@H](C)O (H-VEQHH[Orn(CH(NH2)2)][Orn(CH(NH2)2)]TDND-OH),Kd,"protein: 13F6-1-2 Fab fragment heavy chain, PDB entry 2qhr",0.041 µM (active)
CC(=O)N[C@@H](Cc1ccccc1)C(=O)N[C@@H](Cc1cnc[nH]1)C(=O)N[C@H](C(=O)N[C@@H](C)C(N)=O)[C@@H](C)O (Ac-FHTA-NH2),Kd,"protein: DNA REPAIR AND RECOMBINATION PROTEIN RADA, PDB entry 4b3b",250 µM (active)
CC[C@H](C)[C@H](NC(=O)[C@H](CCC(=O)O)NC(=O)[C@H](Cc1cnc[nH]1)NC(=O)[C@@H](NC(=O)[C@@H](NC(=O)[C@H](CO)NC(C)=O)[C@@H](C)O)C(C)C)C(=O)N[C@@H](CC(C)C)C(=O)N[C@@H](CO)C(=O)N[C@@H](CCCCN)C(=O)N[C@@H](CC(C)C)C(=O)N[C@@H](CO)C(=O)O (Ac-STVHEILSKLS-OH),Kd,"protein: S100A10, PDB entry 1bt6",2 µM (active)
CC(=O)NCC(=O)N[C@@H](CO)C(=O)N[C@@H](C)C(=O)N[C@@H](CCCNC(N)N)C(=O)N[C@@H](C)C(=O)N[C@@H](CCC(=O)O)C(=O)N[C@H](C(=O)N[C@@H](Cc1cnc[nH]1)C(=O)N[C@@H](CC(C)C)C(=O)O)C(C)C (Ac-GSA[Orn(CH(NH2)2)]AEVHL-OH),Kd,"protein: WD repeat-containing protein 5, PDB entry 3eg6",1.7 µM (active)
CC(C)[C@H](NC(=O)[C@H](CCC(=O)O)NC(=O)[C@H](C)NC(=O)[C@H](CCCNC(N)N)NC(=O)[C@H](C)N)C(=O)N[C@@H](Cc1cnc[nH]1)C(=O)O (H-A[Orn(CH(NH2)2)]AEVH-OH),Kd,"protein: WD repeat-containing protein 5, PDB entry 3emh",0.14 µM (active)
